Assay results as given in PubChem BioAssay AID1159580 (chemical genetic matrix, 2015).
The campaign covered roughly 5,500 compounds. About 2,000 (36%) were called active. About 18% were inconclusive and are not listed. Cut-off read from the data, not from the text of the source: active = normalized growth mostly below about 0.91 (no sharp cut-off); inconclusive = no clear call, values can overlap the other calls; inactive = mostly above about 0.92. The list shows a part of the results.

Test: chemical genetic growth profiling, strain panel (AID 1159580);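 note: tested at 20 µM; growth read once vehicle control cultures reached saturation at 30 °C; 1 = growth at the plate median or of vehicle wells; lower values mean less growth of the strain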
Details: growth OD

Measured: normalized growth

CC(=O)S[C@@H]1CC2=CC(=O)CC[C@]2(C)[C@H]2CC[C@@]3(C)[C@@H](CC[C@@]34CCC(=O)O4)C12 (stereo not given in full)
inactive: S. cerevisiae deletion strains, locus YJR043C, strain POL32, active compounds read low 1.01 | S. cerevisiae deletion strains, locus YJR066W, strain TOR1, active compounds read low 0.981 | S. cerevisiae deletion strains, locus YJR075W, strain HOC1, active compounds read low 1.01 | S. cerevisiae deletion strains, locus YKL009W, strain mrt4, active compounds read low 1.01 | S. cerevisiae deletion strains, locus YKL068W, active compounds read low 1.01 | S. cerevisiae deletion strains, locus YKL085W, strain MDH1 (second series), active compounds read low 1.01 | S. cerevisiae deletion strains, locus YKL085W, strain MDH1, active compounds read low 1.01 | S. cerevisiae deletion strains, locus YKL160W, strain elf1, active compounds read low 1.03 | S. cerevisiae deletion strains, locus YKL190W, strain CNB1, active compounds read low 0.995 | S. cerevisiae deletion strains, locus YKR001C, strain vps1, active compounds read low 1.03 | S. cerevisiae deletion strains, locus YKR026C, strain gcn3, active compounds read low 1.01 | S. cerevisiae deletion strains, locus YKR091W, strain srl3, active compounds read low 1.01 | S. cerevisiae deletion strains, locus YLL001W, strain dnm1, active compounds read low 1.05 | S. cerevisiae deletion strains, locus YLL026W, active compounds read low 1.01 | S. cerevisiae deletion strains, locus YLL041C, strain sdh2, active compounds read low 1.01 | S. cerevisiae deletion strains, locus YLR027C, strain aat2, active compounds read low 1.02 | S. cerevisiae deletion strains, locus YLR039C, strain RIC1, active compounds read low 1.02 | S. cerevisiae deletion strains, locus YLR058C, strain SHM2, active compounds read low 1 | S. cerevisiae deletion strains, locus YLR102C, strain apc9, active compounds read low 1.02 | S. cerevisiae deletion strains, locus YLR113W, strain HOG1, active compounds read low 1.03 | S. cerevisiae deletion strains, locus YLR221C, strain rsa3, active compounds read low 0.984 | S. cerevisiae deletion strains, locus YLR258W, strain gsy2, active compounds read low 0.997 | S. cerevisiae deletion strains, locus YLR262C, strain YPT6 (second series), active compounds read low 1.03 | S. cerevisiae deletion strains, locus YLR262C, strain YPT6, active compounds read low 1.04 | S. cerevisiae deletion strains, locus YLR268W, strain sec22, active compounds read low 1.03 | S. cerevisiae deletion strains, locus YLR320W, strain mms22, active compounds read low 0.975 | S. cerevisiae deletion strains, locus YLR330W, strain CHS5, active compounds read low 1.01 | S. cerevisiae deletion strains, locus YLR342W, strain FKS1 (second series), active compounds read low 1 | S. cerevisiae deletion strains, locus YLR342W, strain FKS1, active compounds read low 1.05 | S. cerevisiae deletion strains, locus YLR357W, strain rsc2, active compounds read low 1.06 | S. cerevisiae deletion strains, locus YLR370C, strain arc18, active compounds read low 1.02 | S. cerevisiae deletion strains, locus YLR371W, strain rom2, active compounds read low 1.03 | S. cerevisiae deletion strains, locus YLR384C, strain iki3, active compounds read low 1.01 | S. cerevisiae deletion strains, locus YLR418C, strain cdc73, active compounds read low 1.03 | S. cerevisiae deletion strains, locus YML016C, strain PPZ1, active compounds read low 1 | S. cerevisiae deletion strains, locus YML032C, strain rad52, active compounds read low 1.02 | S. cerevisiae deletion strains, locus YML120C, strain ndi1, active compounds read low 1.02 | S. cerevisiae deletion strains, locus YML124C, strain tub3, active compounds read low 1.04 | S. cerevisiae deletion strains, locus YMR058W, strain fet3, active compounds read low 1.01 | S. cerevisiae deletion strains, locus YMR078C, strain ctf18, active compounds read low 1.03 | S. cerevisiae deletion strains, locus YMR125W, strain sto1, active compounds read low 1.01 | S. cerevisiae deletion strains, locus YMR129W, active compounds read low 1.01 | S. cerevisiae deletion strains, locus YMR205C, strain PFK2, active compounds read low 1.02 | S. cerevisiae deletion strains, locus YMR223W, strain ubp8, active compounds read low 1.03 | S. cerevisiae deletion strains, locus YMR231W, strain pep5, active compounds read low 1.01 | S. cerevisiae deletion strains, locus YMR307W, strain GAS1, active compounds read low 0.999 | S. cerevisiae deletion strains, locus YNL067W, strain RPL9B, active compounds read low 1.01 | S. cerevisiae deletion strains, locus YNL071W, strain lat1, active compounds read low 1.01 | S. cerevisiae deletion strains, locus YNL183C, strain NPR1, active compounds read low 0.977 | S. cerevisiae deletion strains, locus YNL209W, strain ssb2, active compounds read low 1.01 | S. cerevisiae deletion strains, locus YNL233W, strain BNI4, active compounds read low 1.01 | S. cerevisiae deletion strains, locus YNL248C, strain rpa49, active compounds read low 0.97 | S. cerevisiae deletion strains, locus YNL250W, strain rad50, active compounds read low 1.02 | S. cerevisiae deletion strains, locus YNL271C, strain bni1, active compounds read low 1.04 | S. cerevisiae deletion strains, locus YNL298W, strain CLA4, active compounds read low 1.04 | S. cerevisiae deletion strains, locus YNL307C, strain MCK1, active compounds read low 1.04 | S. cerevisiae deletion strains, locus YNL322C, strain KRE1 (second series), active compounds read low 1 | S. cerevisiae deletion strains, locus YNL322C, strain KRE1, active compounds read low 1 | S. cerevisiae deletion strains, locus YNR049C, strain mso1, active compounds read low 1.01 | S. cerevisiae deletion strains, locus YNR052C, strain pop2, active compounds read low 1.02 | S. cerevisiae deletion strains, locus YOL006C, strain TOP1, active compounds read low 0.994 | S. cerevisiae deletion strains, locus YOL012C, strain htz1 1.16 | S. cerevisiae deletion strains, locus YOL147C, strain pex11, active compounds read low 1.02 | S. cerevisiae deletion strains, locus YOR001W, strain rrp6, active compounds read low 1.03 | S. cerevisiae deletion strains, locus YOR061W, strain CKA2, active compounds read low 1 | S. cerevisiae deletion strains, locus YOR069W, strain VPS5, active compounds read low 1 | S. cerevisiae deletion strains, locus YOR070C, strain gyp1, active compounds read low 0.996 | S. cerevisiae deletion strains, locus YOR080W, strain dia2, active compounds read low 1.03 | S. cerevisiae deletion strains, locus YOR083W, strain WHI5, active compounds read low 1 | S. cerevisiae deletion strains, locus YOR106W, strain vam3, active compounds read low 1.04 | S. cerevisiae deletion strains, locus YOR136W, strain idh2, active compounds read low 1.03 | S. cerevisiae deletion strains, locus YOR144C, strain elg1, active compounds read low 1.01 | S. cerevisiae deletion strains, locus YOR184W, strain ser1, active compounds read low 1.03 | S. cerevisiae deletion strains, locus YOR231W, strain MKK1, active compounds read low 1.02 | S. cerevisiae deletion strains, locus YOR265W, strain rbl2, active compounds read low 1.01 | S. cerevisiae deletion strains, locus YOR270C, strain vph1, active compounds read low 0.968 | S. cerevisiae deletion strains, locus YOR290C, strain snf2, active compounds read low 0.977 | S. cerevisiae deletion strains, locus YOR316C, strain cot1, active compounds read low 1.03 | S. cerevisiae deletion strains, locus YPL051W, strain arl3, active compounds read low 1.01 | S. cerevisiae deletion strains, locus YPL078C, strain atp4, active compounds read low 1.04 | S. cerevisiae deletion strains, locus YPL106C, strain sse1, active compounds read low 0.985 | S. cerevisiae deletion strains, locus YPL240C, strain hsp82, active compounds read low 1 | S. cerevisiae deletion strains, locus YPL241C, strain CIN2, active compounds read low 1 | S. cerevisiae deletion strains, locus YPL256C, strain CLN2, active compounds read low 1.09 | S. cerevisiae deletion strains, locus YPR119W, strain clb2, active compounds read low 1.03 | S. cerevisiae deletion strains, locus YPR141C, strain kar3, active compounds read low 1.03 | S. cerevisiae deletion strains, locus YPR163C, strain tif3, active compounds read low 1.04 | S. cerevisiae deletion strains, locus YPR167C, strain met16, active compounds read low 1.03 | S. cerevisiae deletion strains, strain wtn01, active compounds read low 1.03 | S. cerevisiae strains, strain wild type, active compounds read low 1
